Measured values as given in PubChem BioAssay.
Active and inactive are the calls of the source.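 Rule for the calls, unless noted: active = compounds lowering colon cancer cell viability after pretreatment blocking the GSK3B kinase; inactive = the rest.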

Experiments:
[1] = Wnt pathway potentiators raising nuclear beta-catenin – imaging, WNT3A-conditioned medium, mouse C2C12, NPC library, primary screen (AID 1117326; in the data active = nuclear beta-catenin stimulation mostly above about 4.2%, no sharp cut-off; inactive = mostly below about 10%; note: reference of the scale not given here); details: stronger effect = higher value
[2] = stimulators of insulin release from INS-1E, primary screen, cell-based, 5 mM glucose, NPC library (AID 1117329;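 active = compound raises insulin release from rat beta cells at 5 mM glucose, no numeric limit stated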; note: reference of the scale not given here); details: rat INS-1E insulin secretion, at 10 µM, stronger effect = higher value
[3] = growth inhibition of GSK3B-pretreated HCT116 cells – cell-based, CellTiter-Glo, 0.2 to 20 µM (AID 1117336); details: HCT116 viability after GSK3B inhibitor, at 20 µM, stronger effect = higher value
[4] = inhibition of endothelial tube formation, primary screen, imaging, VEGF stimulated, CD31 staining, tube area, NPC library (AID 1117340;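 active = compound that reduces growth-factor-driven endothelial tube area in a mixed cell culture, no cutoff stated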); details: VEGF-stimulated ADSC/ECFC co-culture, at 10 µM, stronger effect = higher value
[5] = GLP1 release stimulators, primary, NCI-H716, NPC library (AID 1117341;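 active = compound raises GLP1 secretion from the human gut endocrine cells, with no numeric limit stated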; note: reference of the scale not given here); details: NCI-H716 cells, at 10 µM, stronger effect = higher value
[6] = HCT116 colon cancer cell growth inhibition, primary screen, CellTiter-Glo luminescence, NPC library (AID 1117342;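 active = compounds that lower survival of HCT116 colon cancer cells in the luminescence readout, no numeric limit stated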); details: at 20 µM (top of the series)
[7] = reduced SW480 viability measured with CellTiter-Glo, NPC library, primary (AID 1117343;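 active = compounds that lower viability of the colon cancer cells in the luminescence readout, with no numeric limit stated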); details: CellTiter-Glo luminescence; at 20 µM (top of the series)
[8] = NPC library primary testing for decreased DLD-1 cell viability via CellTiter-Glo (AID 1117346;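 active = compounds that lower survival of DLD-1 colon cancer cells in the luminescence readout, no cutoff given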); details: DLD-1 viability, CellTiter-Glo luminescence; at 20 µM (top of the series)

| Compound | nuclear beta-catenin stimulation ([1]; at 10 µM) | nuclear beta-catenin stimulation ([1]; stimulation, at 2 µM) [%] | insulin secretion stimulation [2] | viability decrease [3] | tube area decrease [4] | GLP1 secretion stimulation [5] | inhibition of viability [6] | viability decrease (inhibition) [7] | viability decrease (inhibition) [8] |
| --- | --- | --- | --- | --- | --- | --- | --- | --- | --- |
| CC[C@@H]([C@H](C)O)n1ncn(-c2ccc(N3CCN(c4ccc(OC[C@@H]5CO[C@@](Cn6cncn6)(c6ccc(F)cc6F)C5)cc4)CC3)cc2)c1=O | 51.6% (active) | 8.2 | 1.4% (inactive) | 11.8% (inactive) | 97.9% (active) | 4.8% (inactive) | 77.7% (active) | 83.8% (active) | 24.1% (inactive) |
| CCCCCCCCCC(=O)O | -1.9% (inactive) | 0.7 | 3.3% (inactive) | -11.4% (inactive) | -24.1% (inactive) | 1.6% (inactive) | 7.9% (inactive) | 49.5% (inactive) | 4.9% (inactive) |
| CCOCCOC(=O)/C=C/c1ccc(OC)cc1 | 1.4% (inactive) | 1 | -1.7% (inactive) | -11.8% (inactive) | 18.9% (inactive) | -4% (inactive) | -4.53% (inactive) | 17.1% (inactive) | 9.7% (inactive) |
| Cc1c(C)c2c(c(C)c1OC(=O)c1cccnc1)CC[C@@](C)(CCC[C@H](C)CCC[C@H](C)CCCC(C)C)O2 | -0.1% (inactive) | -0.2 | -0.2% (inactive) | 13.1% (inactive) | -9.8% (inactive) | 5.5% (inactive) | -2.9% (inactive) | -20.2% (inactive) | -13.8% (inactive) |
| CCCCCCCCCCCCCCCCN | 1.3% (inactive) | 1.3 | -2.4% (inactive) | 5% (inactive) | 6.5% (inactive) | 0.9% (inactive) | 5.9% (inactive) | 4.5% (inactive) | -6.6% (inactive) |
| Cc1ccc(C(C)C)c(O)c1 | 0.6% (inactive) | 0.8 | -3.2% (inactive) | -0.65% (inactive) | 15.5% (inactive) | -0.9% (inactive) | -2.9% (inactive) | 74.8% (active) | 1.9% (inactive) |
| CC(=O)OC[C@H]1O[C@@](COC(C)=O)(O[C@H]2O[C@H](COC(C)=O)[C@@H](OC(C)=O)[C@H](OC(C)=O)[C@H]2OC(C)=O)[C@@H](OC(C)=O)[C@@H]1OC(C)=O | 0.3% (inactive) | -0.8 | -0.2% (inactive) | -1% (inactive) | 0.8% (inactive) | -0.5% (inactive) | 3.93% (inactive) | 16.6% (inactive) | -8% (inactive) |
| CC(C)CCCC(C)CCCC(C)CCCCC(C)CCCC(C)CCCC(C)C (configuration not stated) | -1.2% (inactive) | -0.8 | -1.6% (inactive) | -26.9% (inactive) | 4.8% (inactive) | -2.5% (inactive) | -10.1% (inactive) | 22.4% (inactive) | -26.5% (inactive) |
| CCOc1ccc(C(=O)OCCN(CC)CC)cc1 | -1% (inactive) | -1.4 | -0.6% (inactive) | 6.1% (inactive) | -2.2% (inactive) | 1.9% (inactive) | 43.8% (inactive) | 20.4% (inactive) | 8.4% (inactive) |
| O=C1NC2CCCCN2C12CCN(CCCN1c3ccccc3CCc3ccc(Cl)cc31)CC2 (configuration not stated) | 13.1% (inactive) | 0.1 | 3.85% (inactive) | 108% (active) | 89.4% (active) | 13.3% (inactive) | 112% (active) | 128% (active) | 101% (active) |
| C=CCN1C(=O)C(CC(C)C)NC1=S (configuration not stated) | 0% (inactive) | 0.3 | -1.4% (inactive) | -1.7% (inactive) | -6.4% (inactive) | -4% (inactive) | -4.1% (inactive) | 2.8% (active) | -17.7% (inactive) |
| C[C@H]1NCc2cc(-c3ccc4c(=O)c(C(=O)O)cn(C5CC5)c4c3OC(F)F)ccc21 | 4.5% (inactive) | 1.3 | 0.3% (inactive) | 2.4% (inactive) | 9.5% (inactive) | -0.7% (inactive) | 20.1% (inactive) | -3.4% (inactive) | 2.9% (inactive) |
| COc1ccc(OC(=O)N(CC(=O)O)Cc2ccc(OCCc3nc(-c4ccccc4)oc3C)cc2)cc1 | 1% (inactive) | -0.5 | -0.3% (inactive) | 100% (active) | -9% (inactive) | 51.7% (active) | 86.4% (active) | 105% (active) | 91.5% (active) |
| N[C@@H](CSCCCO)C(=O)O | -1.1% (inactive) | 1.4 | -0.6% (inactive) | -4.55% (inactive) | 1.7% (inactive) | -0.3% (inactive) | -17.6% (inactive) | 17.3% (inactive) | -1.1% (inactive) |
| CN1CC(=O)NC1=N | -0.7% (inactive) | 1.5 | 4.1% (inactive) | -24% (inactive) | 21.3% (inactive) | 0.9% (inactive) | -3.43% (inactive) | -155% (inactive) | -6.6% (inactive) |
| COc1ccc2cc(Br)ccc2c1 | -0.6% (inactive) | -0.3 | 0.9% (inactive) | -1.1% (inactive) | 3.3% (inactive) | -5% (inactive) | -2.2% (inactive) | -5.1% (inactive) | -6% (inactive) |
| CCCCCCCCOc1ccc(C(=O)c2ccccc2)c(O)c1 | 1% (inactive) | 0.6 | -2.1% (inactive) | -6.85% (inactive) | -7.2% (inactive) | 0.4% (inactive) | -7.5% (inactive) | -0.5% (inactive) | 6.1% (inactive) |
| CCc1oc2ccccc2c1C(=O)c1cc(I)c(O)c(I)c1 | 4.9% (inactive) | 0.4 | -1.6% (inactive) | 98.7% (active) | 108% (active) | -3.6% (inactive) | 99% (active) | 101% (active) | 102% (active) |
| NNc1nnc(NN)c2ccccc12 | 3.3% (inactive) | 1.4 | -1.8% (inactive) | -0.85% (inactive) | 40.1% (active) | -3.3% (inactive) | 22.6% (inactive) | 22.7% (inactive) | 6.6% (inactive) |
| Cc1cnc(NS(=O)(=O)c2ccc(N)cc2)nc1 | 1.1% (inactive) | -0.7 | 1.8% (inactive) | 7.4% (inactive) | -8.2% (inactive) | -0.6% (inactive) | -6.6% (inactive) | 7.7% (inactive) | 6.6% (inactive) |
| Cc1cc(NS(=O)(=O)c2ccc(N)cc2)nc(C)n1 | 0.1% (inactive) | 0.7 | -1.1% (inactive) | 0.6% (inactive) | -1.9% (inactive) | -0.1% (inactive) | -10.6% (inactive) | 55% (active) | 29.8% (inactive) |
| Cc1nc(-c2ccc(Cl)cc2)oc1COC(C)(C)C(=O)O | 0.5% (inactive) | 0.6 | 3.1% (inactive) | -10.1% (inactive) | 9.7% (inactive) | -2.6% (inactive) | 8.5% (inactive) | 14.8% (inactive) | 10% (active) |
| O=C(O)[C@@H]1C(=CCO)O[C@@H]2CC(=O)N12 | 1.3% (inactive) | 0.6 | 2.2% (inactive) | 16.4% (inactive) | 0.5% (inactive) | -1.2% (inactive) | 18.5% (inactive) | 26% (inactive) | -7.7% (inactive) |
| CN(C)[C@@H]1C(=O)C(C(N)=O)=C(O)[C@@]2(O)C(=O)C3=C(O)c4c(O)cccc4C[C@H]3C[C@@H]12 | 11% (inactive) | -0.5 | -3% (inactive) | 98.1% (active) | -5.9% (inactive) | 18.7% (inactive) | 75.5% (active) | 100% (active) | 89.5% (active) |
| COc1cc2c(cc1OC)C(=O)CC2 | 0.3% (inactive) | 2 | 0.2% (inactive) | -1.6% (inactive) | 3.8% (inactive) | 3.1% (inactive) | -8.1% (inactive) | 4.2% (inactive) | 14.9% (inactive) |
| CC(=O)Nc1ccc(OCCOCCOc2ccc(NC(C)=O)cc2)cc1 | 0.3% (inactive) | 0.3 | -2.6% (inactive) | 0.7% (inactive) | -0.3% (inactive) | -1.2% (inactive) | -3.5% (inactive) | 11.3% (inactive) | -8.2% (inactive) |
| CO/N=C(/C(=O)N[C@@H]1C(=O)N2C(C(=O)[O-])=C(C[n+]3ccn4ncccc43)CS[C@H]12)c1nsc(N)n1 | 2% (inactive) | -1 | 3.45% (inactive) | 16.4% (inactive) | -10.7% (inactive) | -1.2% (inactive) | -21.9% (inactive) | -3.8% (inactive) | -6.6% (inactive) |
| CCCCCC1Nc2cc(C(F)(F)F)c(S(N)(=O)=O)cc2S(=O)(=O)N1 (configuration not stated) | 0.5% (inactive) | -0.2 | 2% (inactive) | 13.4% (inactive) | 9.2% (inactive) | -0.1% (inactive) | 43% (inactive) | 0.7% (inactive) | 31.7% (inactive) |
